Data taken from PubChem BioAssay AID1159580 (chemical genetic matrix, 2015).
Values joined by “and” are separate entries in the source; they are usually repeats but may differ in a detail not shown here. Equal entries are not always repeated. Among all 5,500 compounds or so, about 2,000 (36%) were called active. Roughly 18% stayed inconclusive and do not appear here. Rule as the data show it: active = normalized growth mostly below about 0.91 (no sharp cut-off); inconclusive = no clear call, values can overlap the other calls; inactive = mostly above about 0.92. The list shows a part of the results.

Assay: chemical genetic growth profiling, strain panel (AID 1159580);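 also: tested at 20 µM; growth read once vehicle control cultures reached saturation at 30 °C; 1 = growth at the plate median or of vehicle wells; lower values mean less growth of the strain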
Conditions: S. cerevisiae deletion strains, growth OD

Measured: normalized growth

O=C(O)c1cc2cc(Cl)ccc2[nH]1
inactive: locus YAL013W, strain DEP1, active compounds read low 1.01 | locus YAL021C, strain ccr4, active compounds read low 0.995 | locus YAL026C, strain drs2, active compounds read low 0.988 | locus YAL030W, strain snc1, active compounds read low 0.989 | locus YBL061C, strain skt5, active compounds read low 0.991 | locus YBR009C, strain hhf1, active compounds read low 0.978 | locus YBR021W, strain FUR4, active compounds read low 0.998 | locus YBR023C, strain chs3, active compounds read low 0.986 | locus YBR171W, strain sec66, active compounds read low 0.986 | locus YBR229C, strain ROT2, active compounds read low 1.01 | locus YBR231C, strain swc5, active compounds read low 0.987 | locus YBR279W, strain paf1, active compounds read low 0.995 | locus YCL011C, strain gbp2, active compounds read low 0.985 | locus YCL016C, strain dcc1, active compounds read low 0.988 | locus YCL029C, strain bik1, active compounds read low 0.983 | locus YCL061C, strain MRC1, active compounds read low 0.984 | locus YCL069W, strain vba3, active compounds read low 0.993 | locus YCR088W, strain abp1, active compounds read low 0.975 | locus YDL005C, strain med2, active compounds read low 0.987 | locus YDL035C, strain GPR1, active compounds read low 1.02 | locus YDL040C, strain nat1, active compounds read low 0.989 | locus YDL074C, strain BRE1, active compounds read low 1.05 | locus YDL101C, strain DUN1, active compounds read low 1.03 | locus YDL134C, strain PPH21, active compounds read low 1.01 | locus YDL185W, strain tfp1, active compounds read low 0.973 | locus YDL192W, strain arf1, active compounds read low 0.989 | locus YDR001C, strain nth1, active compounds read low 0.981 | locus YDR069C, strain doa4, active compounds read low 0.983 | locus YDR101C, strain arx1, active compounds read low 0.971 | locus YDR137W, strain rgp1, active compounds read low 0.999 | locus YDR150W, strain NUM1, active compounds read low 1.01 | locus YDR159W, strain sac3, active compounds read low 0.977 | locus YDR162C, strain NBP2, active compounds read low 1.05 | locus YDR195W, strain ref2 0.998 | locus YDR297W, strain sur2, active compounds read low 0.997 | locus YDR318W, strain mcm21, active compounds read low 0.984 | locus YDR334W, strain swr1, active compounds read low 0.986 | locus YDR335W, strain msn5, active compounds read low 0.988 | locus YDR388W, active compounds read low 0.98 | locus YDR392W, strain spt3, active compounds read low 0.953 | locus YDR502C, strain sam2, active compounds read low 0.998 | locus YEL003W, strain gim4, active compounds read low 1 | locus YEL037C, strain rad23, active compounds read low 0.98 | locus YEL061C, strain CIN8 (second series), active compounds read low 0.981 | locus YEL061C, strain CIN8, active compounds read low 1 | locus YER015W, strain faa2, active compounds read low 0.993 | locus YER016W, strain bim1, active compounds read low 0.984 | locus YER110C, active compounds read low 0.982 | locus YER111C, strain swi4, active compounds read low 0.98 | locus YER155C, strain BEM2 (second series), active compounds read low 0.972 | locus YER155C, strain BEM2, active compounds read low 1.01 | locus YER167W, strain BCK2, active compounds read low 1.01 | locus YFR010W, strain ubp6, active compounds read low 0.986 | locus YGL078C, strain dbp3, active compounds read low 0.979 | locus YGL086W, strain mad1, active compounds read low 0.977 | locus YGL167C, strain pmr1, active compounds read low 0.988 | locus YGL173C, strain kem1, active compounds read low 0.984 | locus YGL227W, strain vid30, active compounds read low 0.973 | locus YGL240W, strain doc1, active compounds read low 0.984 | locus YGL248W, strain PDE1, active compounds read low 1.01 | locus YGL253W, strain hxk2, active compounds read low 0.994 | locus YGR078C, strain PAC10, active compounds read low 1.03 | locus YGR135W, strain pre9, active compounds read low 0.994 | locus YGR229C, strain SMI1, active compounds read low 1.02 | locus YGR252W, strain gcn5, active compounds read low 0.928 | locus YHR013C, strain ard1, active compounds read low 0.973 | locus YHR027C, strain rpn1, active compounds read low 0.988 | locus YHR030C, strain SLT2, active compounds read low 0.997 and 0.95 | locus YHR079C, strain IRE1 (second series), active compounds read low 0.984 | locus YHR079C, strain IRE1, active compounds read low 0.932 | locus YHR094C, strain hxt1, active compounds read low 0.984 | locus YHR129C, strain ARP1, active compounds read low 1.01 | locus YHR142W, strain chs7, active compounds read low 0.984 | locus YHR200W, strain rpn10, active compounds read low 0.99 | locus YIL066C, strain RNR3, active compounds read low 1.01 | locus YIL073C, strain SPO22, active compounds read low 1.02 | locus YIL125W, strain kgd1, active compounds read low 0.979 | locus YIR030C, strain dcg1, active compounds read low 0.991 | locus YJL092W, strain hpr5, active compounds read low 0.98 | locus YJL095W, strain BCK1 (second series), active compounds read low 0.983 | locus YJL095W, strain BCK1, active compounds read low 1.03 and 0.942 | locus YJL115W, strain asf1, active compounds read low 0.992 | locus YJL129C, strain trk1, active compounds read low 0.99 | locus YJL134W, strain LCB3, active compounds read low 1.01 | locus YJL154C, strain vps35, active compounds read low 0.985 | locus YJL164C, strain tpk1, active compounds read low 0.99 | locus YJL166W, strain qcr8, active compounds read low 0.995 | locus YJL168C, strain set2, active compounds read low 0.986 | locus YJL187C, strain SWE1 (second series), active compounds read low 1.02 | locus YJL187C, strain SWE1, active compounds read low 0.992 | locus YJR043C, strain POL32, active compounds read low 0.984 | locus YJR066W, strain TOR1, active compounds read low 0.903
